{
  "source": "PubChem BioAssay (Tox21)",
  "note": "A number with no mark means an inactive call. Activity calls are given as the source filed them. Calls follow the shape of the dose curve; as a rule, active = well fitted curve in the direction sought with a large enough effect in the repeat runs; inconclusive = weak or mixed curves; inactive = flat fitted curve, though single readings scatter. % is scaled to controls: 0 for no effect and ±100 for the full control effect.",
  "data": [
    {"experiment": "qHTS assay to test for compound auto fluorescence at 460 nm (blue) in HEK293 cell free culture (AID 720681)", "settings": "cell-free medium, autofluorescence 405/460 nm (blue); series mostly up to 91.3 µM; fluorescence, % of fluorescent control: at the top concentration", "source_text": "U.S. Tox21 Program National Center for Advancing Translational Sciences [NCATS] NIH Chemical Genomics Center [NCGC] U.S. Environmental Protection Agency [EPA] National Institutes of Environmental Health Sciences [NIEHS] National Toxicology Program [NTP] U.S. Food and Drug Administration [FDA] Tox21 Assay Overview: Compound auto fluorescence often interferes with screening of the compound library against various biological targets and signaling pathways. Some of these compounds may have fluorophoric properties. Such properties may interfere with the assay outputs resulting in false positives and/or negatives. To decrease such complications and ensure the compound activities are relevant in terms of biological response, the Tox21 10K compound library was screened for auto fluorescence. From the fluorophores used as reporter signals in our screening assays, the auto fluorescence equivalencies of compounds against three fluorophores have been evaluated: Triamterene, Fluorescein and Rose Bengal sodium for blue, green and red fluorescence, respectively. The fluorescence intensities were measured using Excitation/Emission wavelengths at 405/460nm, 485/535nm and 540/590nm for blue, green and red labels, respectively. This assay includes the blue fluorescence data.\nTox21 Assay Protocol Summary: 5 uL of culture medium (DMEM containing 10% FBS) per well was dispensed into black wall/clear bottom 1536-well plates using a Multidrop Combi Dispenser (ThermoFisher Scientific, Waltham, MA). After 23 nL compound or DMSO vehicle was transferred into assay plate by a pintool work station (Kalypsys, San Diego, CA), fluorescence intensities in the assay plates were measured by an Envision (PerkinElmer, Shelton, CT) plate reader using three labels for measuring blue, green and red fluorescence at […] 460, 535 and 590nm respectively.", "values": [
      {"smiles": "O=C(O)CCC(=O)c1ccc(-c2ccccc2)cc1", "fluorescence, % of fluorescent control": "0.0648% [at 18.6 µM]"},
      {"smiles": "CC(C)c1ccc(C(=O)N=C(N)N)cc1S(C)(=O)=O", "fluorescence, % of fluorescent control": "-0.277%"},
      {"smiles": "CC(CCc1ccc(O)cc1)NCCc1ccc(O)c(O)c1", "note": "(stereo not given)", "fluorescence, % of fluorescent control": "1.82% [at 46 µM]"},
      {"smiles": "Cc1c[nH]c2ccccc12", "fluorescence, % of fluorescent control": "0.0117% [at 46 µM]"},
      {"smiles": "CCN(Cc1cccc(S(=O)(=O)O)c1)c1ccc(C(=C2C=CC(=[N+](CC)Cc3cccc(S(=O)(=O)O)c3)C=C2)c2ccccc2S(=O)(=O)[O-])cc1", "fluorescence, % of fluorescent control": "0.733%"},
      {"smiles": "O=c1[nH][nH]c(=O)c2cc([N+](=O)[O-])ccc12", "fluorescence, % of fluorescent control": "-0.41% [at 95.7 µM]"},
      {"smiles": "CC1CCCO1", "note": "(stereo not given)", "fluorescence, % of fluorescent control": "-0.0253%"},
      {"smiles": "COc1ccc(-n2nc(C(F)F)cc2-c2ccc(S(C)=O)cc2)cc1", "note": "(stereo not given)", "fluorescence, % of fluorescent control": "0.0302%"},
      {"smiles": "C1=CCC2CC=CC2C1", "note": "(stereo not given)", "fluorescence, % of fluorescent control": "-0.0053%"},
      {"smiles": "O=C1[C@@H]2[C@H]3CC[C@H](C3)[C@@H]2C(=O)N1CCCCN1CCN(c2ncccn2)CC1", "fluorescence, % of fluorescent control": "0.0838% [at 46 µM]"},
      {"smiles": "O=C1NC(=O)c2cccc3cccc1c23", "fluorescence, % of fluorescent control": "-0.0493%"},
      {"smiles": "CC1=CC[C@@]23C[C@@H]1C(C)(C)[C@@H]2CC[C@H]3C", "fluorescence, % of fluorescent control": "-0.0294%"},
      {"smiles": "CCCCCCCCCCCCCCN(C)C", "fluorescence, % of fluorescent control": "0.0125% [at 18.6 µM]"},
      {"smiles": "C=CC(=O)NC(C)C", "fluorescence, % of fluorescent control": "-0.0042%"},
      {"smiles": "C1CCCCC1", "fluorescence, % of fluorescent control": "-0.0432% [at 95.7 µM]"},
      {"smiles": "O=C(/C=C/c1ccc([N+](=O)[O-])cc1)c1ccccc1", "fluorescence, % of fluorescent control": "-0.0144%"},
      {"smiles": "FC(F)(F)C(F)(F)C(F)(F)C(F)(F)CCI", "fluorescence, % of fluorescent control": "-0.0103% [at 46 µM]"},
      {"smiles": "O=C(C(=O)c1ccco1)c1ccco1", "fluorescence, % of fluorescent control": "1.15%"},
      {"smiles": "O=[N+]([O-])C1(Br)COCOC1", "fluorescence, % of fluorescent control": "-0.0003%"},
      {"smiles": "C[C@H](CS)C(=O)N1CCC[C@H]1C(=O)O", "fluorescence, % of fluorescent control": "-0.0985% [at 46 µM]"},
      {"smiles": "O=C(O)CCCc1c[nH]c2ccccc12", "fluorescence, % of fluorescent control": "0.0064%"},
      {"smiles": "CCCCCCCCCCCCCOS(=O)(=O)O", "fluorescence, % of fluorescent control": "-0.0044%"},
      {"smiles": "CC[C@H]1OC(=O)[C@H](C)[C@@H](O[C@H]2C[C@@](C)(OC)[C@@H](O)[C@H](C)O2)[C@H](C)[C@@H](O[C@@H]2O[C@H](C)C[C@H](N(C)C)[C@H]2O)[C@](C)(O)C[C@@H](C)/C(=N\\OCOCCOC)[C@H](C)[C@@H](O)[C@]1(C)O", "Potency": "inactive"},
      {"smiles": "CSCC[C@H](NC(=O)[C@H](Cc1c[nH]c2ccccc12)NC(=O)CCNC(=O)OC(C)(C)C)C(=O)N[C@@H](CC(=O)O)C(=O)N[C@@H](Cc1ccccc1)C(N)=O", "fluorescence, % of fluorescent control": "-0.143% [at 46 µM]"},
      {"smiles": "C/C(C=O)=C\\c1ccccc1", "fluorescence, % of fluorescent control": "-0.0402%"},
      {"smiles": "CN=C(N)NC(=O)Nc1c(C)cccc1C", "fluorescence, % of fluorescent control": "-0.0468% [at 46 µM]"},
      {"smiles": "CCNc1nc(N)nc(Cl)n1", "fluorescence, % of fluorescent control": "0.0467%"},
      {"smiles": "CCC(Cl)CC(Cl)C(Cl)C(Cl)C(Cl)C(C)Cl", "note": "(stereo not given)", "fluorescence, % of fluorescent control": "0.102% [at 13.4 µM]"},
      {"smiles": "CCCCCCC(O)CCCCCCCCCCC(=O)OC", "note": "(stereo not given)", "fluorescence, % of fluorescent control": "-0.119%"},
      {"smiles": "Cc1ccc2c(c1)CCCN2", "fluorescence, % of fluorescent control": "0.42%"},
      {"smiles": "C=CC(=O)O", "Potency": "inactive"},
      {"smiles": "CC(C)C1CCC(C(=O)N[C@H](Cc2ccccc2)C(=O)O)CC1", "note": "(stereo not given in full)", "fluorescence, % of fluorescent control": "0.295% [at 46 µM]"},
      {"smiles": "CCC(C)(C)C(=O)O", "fluorescence, % of fluorescent control": "0.0289%"},
      {"smiles": "Cc1ccc(N(CCO)CCO)cc1", "fluorescence, % of fluorescent control": "0.263%"},
      {"smiles": "O=C(NS(=O)(=O)/C=C/c1ccccc1)c1ccc(F)cc1Cl", "fluorescence, % of fluorescent control": "-0.312%"},
      {"smiles": "Oc1ccc2c(c1)Cc1ccccc1-2", "fluorescence, % of fluorescent control": "-0.119%"},
      {"smiles": "Cc1cc(CCC(=O)OCCOCCOCCOC(=O)CCc2cc(C)c(O)c(C(C)(C)C)c2)cc(C(C)(C)C)c1O", "fluorescence, % of fluorescent control": "-0.205%"},
      {"smiles": "CC(C)(C)C(O)/C=C/c1ccc2c(c1)OCO2", "note": "(stereo not given)", "fluorescence, % of fluorescent control": "-0.0515% [at 46 µM]"},
      {"smiles": "COC(C)(C)OC", "fluorescence, % of fluorescent control": "-0.504%"},
      {"smiles": "CSSc1ccoc1C", "fluorescence, % of fluorescent control": "0.11%"}
    ]}
  ]
}
